Inconclusive results are not listed. Activity calls are given as the source filed them. How the source made its calls, unless noted: active means hit-call score of the fitted dose curve at least 0.9, where 1 is the maximum; inactive means score below 0.9.
tested on: not listed separately; experiment: CCTE_Deisenroth_5AR_NBTE_donor: CCTE's 5alpha-reductase NanoBRET Target Engagement Assay […], Deisenroth Lab (AID 2284319); settings: actives raise or lower the signal
Procedure, shortened: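 HEK293T cells transiently expressing SRD5A2-NanoLuc, exposed 5 h to chemicals (8 points, 10 nM - 29.9 uM), with testosterone tracer for the final 2 h. Donor luminescence at 460 nm read after Nano-Glo substrate plus extracellular NanoLuc inhibitor; bidirectional fit versus DMSO.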

Row | Compound | outcome
1 | CC1(C)CCC(=Cc2ccc(Cl)cc2)C1(O)Cn1cncn1 (stereo not given) | inactive
2 | COP(=S)(OC)SCn1nnc2ccccc2c1=O | inactive
3 | Cc1ccc(N=CN(C)C=Nc2ccc(C)cc2C)c(C)c1 | inactive
4 | O=C1C2CC=CCC2C(=O)N1SC(Cl)(Cl)Cl (stereo not given) | inactive

tested on: not listed separately; experiment: CCTE_Deisenroth_5AR_NBTE_acceptor: CCTE's 5alpha-reductase NanoBRET Target Engagement Assay - Autofluorescence Screen, Deisenroth Lab (AID 2284321); settings: actives raise or lower the signal;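 further: compound fluorescence in the acceptor channel under 460 nm excitation flags autofluorescence artifacts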
Procedure, shortened: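 Autofluorescence check: ToxCast chemicals, nominal 100 uM, excitation 460 nm, n=3 runs. Acceptor fluorescence endpoint, bidirectional fit relative to DMSO. Parent assay in HEK293T, 5 h post-dose.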

Row | Compound | outcome
5 | CC1(C)CCC(=Cc2ccc(Cl)cc2)C1(O)Cn1cncn1 (stereo not given) | inactive
6 | COP(=S)(OC)SCn1nnc2ccccc2c1=O | inactive
7 | Cc1ccc(N=CN(C)C=Nc2ccc(C)cc2C)c(C)c1 | inactive
8 | O=C1C2CC=CCC2C(=O)N1SC(Cl)(Cl)Cl (stereo not given) | inactive

tested on: SRD5A2 (gene 6716); experiment: CCTE_Deisenroth_5AR_NBTE_ratio: CCTE's 5alpha-reductase NanoBRET Target Engagement Assay - Ratio, Deisenroth Lab (AID 2284322); settings: actives raise or lower the signal
Procedure, shortened: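 SRD5A2-NanoLuc HEK293T; cmpd 10 nM-29.9 uM, 3 h preinc + testosterone tracer 2 h; NanoBRET ratio 650/460; bidirectional fit vs DMSO.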

Row | Compound | outcome
9 | CC1(C)CCC(=Cc2ccc(Cl)cc2)C1(O)Cn1cncn1 (stereo not given) | inactive
10 | COP(=S)(OC)SCn1nnc2ccccc2c1=O | inactive
11 | Cc1ccc(N=CN(C)C=Nc2ccc(C)cc2C)c(C)c1 | inactive
12 | O=C1C2CC=CCC2C(=O)N1SC(Cl)(Cl)Cl (stereo not given) | inactive

tested on: not listed separately; experiment: TAMU_PeakParms_SingleDonor1434_Asystole: Texas A&M University (TAMU) 1.5-hr Human Induced Pluripotent Stem Cell (iPSC)-derived Cardiomyocytes Calcium (Ca+2) Flux Assay for Cardiotoxicity: Asystole (quiescence of beating) (AID 2284328; active means hit-call score of the fitted dose curve at least 0.9, where 1 is the maximum); settings: not given
Procedure, shortened: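 Human iPSC-derived cardiomyocytes (donor 1434) were exposed to 0.2, 1, 10 and 100 uM compound in 0.5% DMSO for 90 min at 37C. Ca2+-dye fluorescence gave average peak frequency; POD is EC95, a 95% beat-rate drop versus DMSO.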

Row | Compound | outcome
13 | CCCCC(C#N)(Cn1cncn1)c1ccc(Cl)cc1 (stereo not given) | inactive
14 | CNC(=O)Oc1cccc2ccccc12 | inactive
15 | O=C1C2CC=CCC2C(=O)N1SC(Cl)(Cl)Cl (stereo not given) | inactive

Source: PubChem BioAssay (EPA / NIEHS)
